In ChEMBL document CHEMBL3988442, “University of Dundee, Small-Polar-MMV Screening Library” (2021):

The molecules below were run against Shiga toxin 2 (Escherichia coli O157:H7) (UniProt P09385+P09386) (assay: E. coli 0.157:H7 Shiga Toxin SOP - stx2 screening assay). Settings: 30 µM.
Format: functional
Parameters: scale not given: direction of the effect not stated beside the values
Work on `c1cnc(-c2nc(CN3CCC(c4ccn[nH]4)CC3)cs2)nc1` yielded a Percent Effect of -11.4%. In the case of `CCOCC1CC2(CCN(C(=O)c3ccccn3)CC2)CO1` (stereo not given), the Percent Effect is reported as 5.8%. Work on `CCn1c(=O)nc2n1C(=O)N(c1cccc(Cl)c1)C2` yielded a Percent Effect of -43.9%. With `Cc1ncsc1CN1CC[C@H]2C(=O)N(c3ccccc3)CCO[C@H]2C1` the Percent Effect was 3.87%. `CCn1c(N)nc2cc(C(=O)NCCc3ccccc3C)cnc21` was tested, and the Percent Effect was -69.2%. For `Cn1cc(-c2nnn3c2COC(CNCc2nccs2)C3)cn1` (stereo not given), the Percent Effect was -39.2%. Work on `CNCC(=O)N1CCC(c2ccnc(Nc3ccc(C)cn3)n2)C1` (stereo not given) yielded a Percent Effect of -58.2%. For `Cc1cc(C)n(C2CCCN(C(=O)c3cnc4onc(C)c4c3)C2)n1` (stereo not given), the Percent Effect was 15.8%. `CCc1cnc2c(c1Nc1ccc(OC)cc1)c(=O)n(C)c(=O)n2C` gave a Percent Effect of -12.8%. With `COc1ccc(COCC(O)CNC(=O)c2cccnc2)cc1` (stereo not given) the Percent Effect was -12.2%. `Cc1ccoc1C(=O)N1CCO[C@H]2[C@H](OCC3CCOCC3)CC[C@@H]21` was tested, and the Percent Effect was -15.8%. In the case of `O=c1cc(Cn2cncn2)nc2n1CCCN(CC1CC1)C2`, the Percent Effect is reported as -0.568%. `Cc1cc(C)n(CC2CCCN2C(=O)c2cc[nH]n2)n1` (stereo not given) showed a Percent Effect of -26.2%. Work on `Cc1nn(-c2ccccc2)cc1C(=O)N1CCCC(n2cccn2)C1` (stereo not given) yielded a Percent Effect of -27.4%. Molecule `Cc1noc(C)c1CN1C[C@@H]2COC[C@H](C(=O)N3CCCCO3)[C@@H]2C1` has a Percent Effect of 5.31%. Molecule `CC(C)Nc1nc(N2CCOCC2)nc2c1CN(CC(=O)N(C)C)CC2` has a Percent Effect of -23.6%. `COc1ccc(C)cc1S(=O)(=O)NCC(c1cccn1C)N(C)C` (stereo not given) showed a Percent Effect of 2.58%. `CCN(CC1CCOC1)C(=O)c1cccnc1N1CCOCC1` (stereo not given) gave a Percent Effect of 25.6%. `Cn1cccc1CNC(=O)N(CCO)C1CCCc2ccccc21` (stereo not given) showed a Percent Effect of -4.96%. `CNS(=O)(=O)c1ccc(CNC(=O)NCC2CCCO2)cc1` (stereo not given) was tested, and the Percent Effect was 25.4%. With `Fc1cccc(N2CCCC3(CN(Cc4ccncc4)CCO3)C2)c1` (stereo not given) the Percent Effect was -4.22%. `Cn1cc(Br)c(=O)c(NS(=O)(=O)c2ccc(F)cc2)c1` was tested, and the Percent Effect was -1.63%. `O=C(NCc1ccc(-n2cncn2)nc1)c1ccoc1` showed a Percent Effect of -9.83%. For `O=C([C@H]1CN(CCc2ccccc2)C[C@H]2OCC[C@@H]12)N1CCCO1`, the Percent Effect was -9.29%. `COCCCN1CCCN(C(C)C(=O)Nc2ccnn2C(C)C)CC1` (stereo not given) was tested, and the Percent Effect was 11.2%. `CC(C)c1cc(NCC(C)N2CCCC2)n2nccc2n1` (stereo not given) showed a Percent Effect of -11.9%. `Fc1ccc(CNCC2OCCc3cn(CC4CC4)nc32)cc1` (stereo not given) gave a Percent Effect of -6.8%. Work on `COCCC(=O)N1CCC2(COCc3cnc(N4CCOCC4)nc32)C1` (stereo not given) yielded a Percent Effect of 9.32%. In the case of `Cn1cccc1-c1cc(C(=O)N2CC(c3cccnc3)C2)[nH]n1`, the Percent Effect is reported as -50.6%. `Cc1cc(C)n(CCCNC(=O)[C@@H](C)NC(=O)OC(C)(C)C)n1` showed a Percent Effect of 12.1%. In the case of `CC(=O)N1CCOCC2(CCN(Cc3ccc(C)s3)CC2)C1`, the Percent Effect is reported as -23.3%. For `CCc1csc(C2CCCN(C(=O)c3cnn(CC)c3)C2)n1` (stereo not given), the Percent Effect was -7.95%. `Cc1n[nH]c(C)c1NC(=O)CN1CCCC(CNC(=O)C(C)(C)C)C1` (stereo not given) gave a Percent Effect of 19.6%. Work on `Cn1ncc2c1C(COCC1CC1)CN(Cc1ccc(F)cc1)C2` (stereo not given) yielded a Percent Effect of -5.43%. Work on `C[C@H]1C[C@@H]2CCN(C(=O)c3cccn3C)C[C@H]2O1` yielded a Percent Effect of -0.37%. Work on `CN(C)C(=O)CN1C[C@@H]2CC[C@H](C1)N(Cc1cccc(Cl)c1Cl)C2` yielded a Percent Effect of 1.27%. `O=C(Nc1ccccc1F)N(CCO)Cc1ccsc1` was tested, and the Percent Effect was 20.3%. With `CNC(=O)c1cccnc1Oc1ccccc1` the Percent Effect was 8.4%. In the case of `Cc1cccnc1CNc1cc(N2CCCC2CO)ncn1` (stereo not given), the Percent Effect is reported as -6.27%. In the case of `Cn1ccnc1CN1CCN(CCOc2ccccc2C#N)CC1`, the Percent Effect is reported as 16.8%.
